# Screens: PubChem BioAssay, National Center for Advancing Translational Sciences (NCATS)
# An excerpt weighted towards active compounds, which were near 4.7% of everything screened.
# ATXN2 expr inh – ATXN2 expression inhibition; HEK-293 ATXN2-luciferase reporter, luminescence, 24 h; Potency, µM (titrated, usually from 57 µM), for inactives: top-dose activity change, negative = inhibition, most hits filed as inhibitors; 360,000 compounds, 0.72% hits; AID 1745845; note: potency is the fitted concentration of half-maximal effect; % is set by controls: 0 for no effect and ±100 for the full control effect; nearly all actives have a fitted effect of over 55% in size
#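 qHTS (up to 57 uM final) was run with 24 h compound exposure of reporter cells at 37 °C. Each well was multiplexed: SteadyGlo luminescence measured ATXN2-luciferase expression after a fluorogenic Gly-Phe-AFC viability readout (25 uM final).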
# HepG2 viability – counter-screen for TGF-b inhibitors: cytotoxicity in HepG2 cells. HepG2 CAGA-GFP viability, ATP luminescence, 18 h. Potency, µM (titrated, usually from 46.1 µM), for inactives: top-dose activity change, negative = cytotoxicity, usual class: cytotoxic. 410,000 compounds, 0.76% hits. AID 588856; note: potency is the fitted concentration of half-maximal effect
#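 HepG2 CAGA-GFP cells (1000/well, DMEM with 1% FBS) received compound, then TGF-beta at 500 pg/mL final, and were incubated 18 hours at 37 degrees C. Viability was read by CellTiter-Glo luminescence. Media-only wells were set as complete cell-killing and DMSO as no toxicity.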
# DRD3 agonist – activates the human D3 dopamine receptor | 410,000 compounds, 0.58% hits | D3R DiscoveRx beta-arrestin cells, luminescence, 90 min | P35462 | max activation, % | AID 652048; in the data active = max activation above about 30%; note: 0% is about no effect
# Target sequence (P35462 whole entry, looked up): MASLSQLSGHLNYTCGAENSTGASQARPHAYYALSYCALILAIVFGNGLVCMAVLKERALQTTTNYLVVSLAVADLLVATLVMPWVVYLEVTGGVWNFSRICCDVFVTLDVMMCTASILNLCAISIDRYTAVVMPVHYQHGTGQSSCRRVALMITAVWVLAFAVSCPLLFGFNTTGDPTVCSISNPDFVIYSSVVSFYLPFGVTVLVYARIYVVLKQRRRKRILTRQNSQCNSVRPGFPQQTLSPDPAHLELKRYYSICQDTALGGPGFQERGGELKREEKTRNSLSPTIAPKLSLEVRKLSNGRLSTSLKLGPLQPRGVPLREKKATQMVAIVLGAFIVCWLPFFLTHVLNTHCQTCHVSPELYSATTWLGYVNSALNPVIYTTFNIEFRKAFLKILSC
#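 Cells at 1500/well, incubated overnight, then treated with pinned compounds (dopamine as control) for 90 min at 37 degrees C. DiscoveRx reagent added for 30 - 60 minutes at room temperature; luminescence read.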
# D3 antag – antagonists of human D3 dopamine receptor | P35462 | D3R cells, DiscoveRx beta-arrestin luminescence, antagonist mode; hits give low values | max response, negative = inhibition, % | 360,000 compounds, 2.5% hits; in the data active = max response below about -50%; inconclusive = no clear call, values can overlap the other calls; note: % is set by controls: 0 for no effect and ±100 for the full control effect
#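 Cells plated overnight at 1500 cells/well, then exposed to library compounds with dopamine controls for 90 minutes at 37 degrees C. DiscoveRx reagent added for 30–60 minutes at room temperature; luminescence read, quantitative HTS format.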
# S2 tox – reduces viability in counter-screen for ATXN expression inhibitors. S2 cells (HEK-293 line with an ATXN2-luciferase reporter) viability, CellTiter-Fluor protease fluorescence, 24 h. Potency, µM (titrated, usually from 56.7 µM), actives largely listed as cytotoxic. 400,000 compounds, 0.49% hits; note: potency is the fitted concentration of half-maximal effect; nearly all actives have a fitted effect of over 40% in size
# TGFb SMAD3 inh – blocks TGF-b signaling; HepG2 CAGA-GFP TGF-b/SMAD3 reporter, GFP fluorescence, 18 h; TGF-beta stimulated, 500 pg/mL final; Potency, µM (top dose mostly 46.1 µM), inactives show at the highest dose activity, negative = inhibition, actives largely listed as inhibitors; 410,000 compounds, 1.2% hits; AID 588855; note: potency is the fitted concentration of half-maximal effect; % is set by controls: 0 for no effect and ±100 for the full control effect; nearly all actives have a fitted effect of over 65% in size
#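 Inhibition was scored as loss of TGF-beta-induced (500 pg/mL final, 18 hours, 37 degrees C) GFP in HEPG2 cells carrying a CAGA-GFP reporter, in DMEM with 1% FBS. Well GFP was summed per cell; Activity was normalised to unstimulated and stimulated DMSO wells, then concentration-response fitting.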
# An asterisk follows results filed as active; i = inactive; ? = inconclusive; · = not tested or not shown; [ ] = remark or other dose. Unless noted, calls come from the whole dose curve; as a rule, active = well fitted curve in the direction sought with a large enough effect; inconclusive = small, poorly fitted or top-dose-only effect, or another doubt; inactive = no such curve, though single readings can be large; an effect the other way counts as inactive or inconclusive.
SMILES,ATXN2 expr inh,HepG2 viability,DRD3 agonist,D3 antag,S2 tox,TGFb SMAD3 inh
CN(C)CCNc1ncnc2c1cnn2-c1ccc(Cl)cc1,?,-38%,-4,-64*,?,?
COC(=O)c1c(-c2ccccc2OC)sc2ccccc12,-14%,3%,1,-6,i,-11%
CCc1cc[n+](C2=C([O-])c3ccccc3C(=O)/C2=N\S(=O)(=O)c2cccs2)cc1,?,3.5µM*,-18,-6,?,2.8µM*
COc1ccc(C2CC(=O)Oc3c(C(CCN4CCCC(C)C4)c4ccc(N(C)C)cc4)c(OC)cc(OC)c32)cc1 (stereo unspecified),-1%,-22%,-30,6,8.9µM*,-6%
CCc1ccc(-n2c(CCC(=O)O)ccc2-c2ccc(F)cc2)cc1,1%,-17%,2,·,i,?
CCCOc1ccc(CSc2ncn[nH]2)cc1,0%,-77%,-11,-82*,?,-4%
CCN(Cc1cccc(S(=O)(=O)O)c1)c1ccc(C(=C2C=CC(=[N+](CC)Cc3cccc(S(=O)(=O)O)c3)C=C2)c2ccccc2S(=O)(=O)[O-])cc1,·,-19%,·,·,·,-3%
Cc1cccc(C)c1-n1nnnc1C(c1ccccc1)N1CCN(C/C=C/c2ccccc2)CC1 (stereo unspecified),-20%,5%,-26,-133*,i,?
OC(CNCCC1C=Nc2ccccc21)Cn1c2ccc(Cl)cc2c2cc(Cl)ccc21 (stereo unspecified),32µM*,-96%,19,20,·,?
COc1cc(C(=O)Oc2ccccc2/C=N/NC(=O)c2ccc(Cl)cc2)cc(OC)c1OC,0%,6%,-10,-14,?,7.1µM*
CCN(CC)S(=O)(=O)c1nnc(NC(=O)COc2ccc(C)cc2)s1,10%,-8%,-6,·,i,4%
COc1ccc(OC)c(NC(=O)CSc2c3c(nc4cc(Cl)ccc24)CCCC3)c1,·,-46%,-8,·,·,10µM*
Cc1nc(Nc2ccncc2)c2oc3ccccc3c2n1,?,-30%,0,-12,?,-12%
Cc1cc(C)cc(Cn2cc(CN3CC(N4CCSCC4)CS3(=O)=O)nn2)c1 (stereo unspecified),11%,·,-1,-54*,i,·
O=C(CN1C(=O)c2ccccc2S1(=O)=O)c1ccccc1,14µM*,6%,11,38,i,0%
CCc1nc2c(OCC=C(C)C)cccn2c1N(C)C(=O)c1ccc(OC)cc1,-23%,-25%,2,-61*,?,-26%
CC(=O)OCCN(C)c1cc(SC(C)C)c2nonc2c1[N+](=O)[O-],-26%,2%,2,-2,?,2%
Cc1ccc(C(=O)NCC(=O)OCc2cc(=O)n3nc(C4CCCCC4)sc3n2)cc1,-2%,-9%,2,·,i,?
CN(CC(=O)Nc1cccc(F)c1)C(=O)c1cn(-c2ccccc2)nc1-c1ccc(F)cc1,·,-48%,0,-3,?,22µM*
Cc1ncc2c(c1CNC(=O)/C=C/c1cccs1)CCN(C(=O)c1cc(C(C)C)on1)C2,·,·,·,·,i,·
CCc1ccc(-c2csc3ncn(CC)c(=O)c23)cc1,·,-9%,0,-7,i,-9%
COc1cccc(/C=N/NC(=O)C(C)n2nc(C)c([N+](=O)[O-])c2C)c1O (stereo unspecified),25µM*,-7%,6,19,?,-1%
CC(C)c1ccc(-n2cnn(-c3ncccc3[N+](=O)[O-])c2=O)cc1,70%,-11%,-20,-83*,i,-4%
O=C1C=C(Nc2cccc3cccnc23)c2ccccc2C1=O,-14%[2.22 µM],3.5µM*,3,?,14µM*,5µM*
CN(C)c1ccc(-c2nn3c(-c4cc(-c5ccccc5)n[nH]4)nnc3s2)cc1,·,2%,·,·,·,?
SMILES,ATXN2 expr inh,HepG2 viability,DRD3 agonist,D3 antag,S2 tox,TGFb SMAD3 inh
CCC1=NN(C(=O)c2ccccc2O)C(O)(c2ccccc2)C1 (stereo unspecified),-39%,14µM*,3,11,·,13µM*
CCc1ccccc1NC(=O)Cn1nnc(C(=O)OC)c1C(=O)OC,-1%,0%,2,·,i,-26%
O=C(Nc1cccc(C(F)(F)F)c1)c1ccc(F)c(S(=O)(=O)N2CCc3ccccc3C2)c1,·,-33%,-11,·,·,11µM*
NC(Cc1ccc(C(F)(F)F)cc1)c1csc(NC(=O)Nc2ccccc2Oc2ccccc2)n1 (stereo unspecified),-14%,10µM*,11,22,·,11µM*
CC(C)NC(=O)CSc1nnc(C2CC2)n1-c1ccccc1,2%,1%,4,-51*,i,0%
O=C(O)CNC(=O)c1ccc(Sc2ccccc2)c([N+](=O)[O-])c1,-13%,-1%,-6,-18,i,1%
OC(CNCc1ccco1)COc1ccccc1 (stereo unspecified),3%,-56%,-22,-55*,i,10%
CCCCCCCCCCCCCCCC(=O)OC[C@@H](NC(=O)C(Cl)Cl)[C@H](O)c1ccc([N+](=O)[O-])cc1,5%,·,-3,·,i,·
Brc1ccc2nc(-c3ccco3)c(CC3CCCCC3)n2c1,-5%,-31%,-19,0,i,11µM*
CCn1c(-c2ccc(F)cc2)n[nH]c1=S,8%,8%,-6,-88*,i,0%
C=C[C@]1(C)C[C@@H](OC(=O)CO)[C@]2(C)[C@H](C)CC[C@]3(CCC(=O)[C@H]32)[C@@H](C)[C@@H]1O,·,·,6,·,i,·
COc1cccc(C=NNC(=O)c2ccncc2)c1O,10µM*,-11%,13,21,i,14%
O=S(=O)(Nc1cccc(C(F)(F)F)c1)c1ccc(-c2cnc(C3CC3)o2)cc1,?,13µM*,1,·,?,?
Cc1ccc2[nH]cc(C(c3ccccc3)c3ccc(C)s3)c2c1 (stereo unspecified),?,11µM*,-9,·,?,13µM*
Nc1nc(Cl)nc2c1ncn2C1CC(O)C(CO)O1 (stereo unspecified),1.8µM*,-56%,22,2,i,?
c1ccc2c(c1)ccn1c(Cc3ccsc3)c(C3CCCCC3)nc21,12%,·,-17,-83*,?,·
CC(C)(C)CC(C)(C)N=C1Nc2ccc(Cl)cc2NC12C[C@H]1CCC(=O)N3CC[C@@H](C2)[C@@H]13 (stereo partly specified),·,10µM*,·,·,·,?
COc1cc2oc(=O)cc(CN3CCN(c4ccccc4OC)CC3)c2cc1Cl,1%,4%,-1,-50*,i,-12%
CCOC(=O)N1CCC(Nc2c(-c3ccc(C)cc3)c(=O)c2=O)CC1,3%,-11%,-4,10,i,-6%
